Molecules are shown by their SMILES. In all, about 360,000 compounds went through this assay and about 2,600 (0.72%) were called active. This is one part of a sample in which actives are shown more often than they occur. Values without a mark were called inactive.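 The calls were made as follows: active = inhibition above its plate's cutoff, the mean inhibition of sample wells plus 3 SD (cut at about 27% in these data); inactive = the rest.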

Muscarinic acetylcholine receptor M4 (Homo sapiens), sequence (P08173 whole entry, looked up): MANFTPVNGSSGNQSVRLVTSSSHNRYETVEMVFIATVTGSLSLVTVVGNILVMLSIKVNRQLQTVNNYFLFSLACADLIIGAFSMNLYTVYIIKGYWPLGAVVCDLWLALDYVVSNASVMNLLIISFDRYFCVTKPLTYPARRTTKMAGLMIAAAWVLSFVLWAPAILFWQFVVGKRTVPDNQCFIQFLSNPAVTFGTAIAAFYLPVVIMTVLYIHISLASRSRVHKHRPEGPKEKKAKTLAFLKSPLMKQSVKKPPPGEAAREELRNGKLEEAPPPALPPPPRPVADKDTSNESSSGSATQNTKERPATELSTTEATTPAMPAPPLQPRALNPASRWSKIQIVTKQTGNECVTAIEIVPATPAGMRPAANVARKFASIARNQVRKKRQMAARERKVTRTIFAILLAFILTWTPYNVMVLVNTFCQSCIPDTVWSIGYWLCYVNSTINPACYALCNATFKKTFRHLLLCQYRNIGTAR

This test concerns the target Muscarinic acetylcholine receptor M4 (Homo sapiens) (UniProt P08173). The experiment in a line: CHRM4 blockers of acetylcholine calcium response – CHO cells, Fluo-8 calcium fluorescence, primary screen (AID 624125).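 Also: 0% = acetylcholine EC80 with DMSO and 100% = DMSO without agonist.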 The conditions noted are these: CHO-hM4 cells, ACh EC80, Fluo-8 calcium fluorescence; at 3 µM; active compounds read high.
Consider `CC(C)(C)Nc1c(-c2cccs2)nc2ccccn12`, for which the inhibition was 6.54%.

As to `COc1cc(OC)cc(-c2nnc(SCC(=O)Nc3ccc(C(=O)O)cc3)s2)c1`, the inhibition is 3.22%.

Turning to `c1ccc2c(c1)CSc1sccc1C2=C1CCNCC1`, the inhibition is 97.6% (active).

As for `COc1ccc(OCCCCN2CCC(C)CC2)cc1`, the inhibition was 9.1%.

For `O=C(C[C@H]1C/C=C\C[C@@H](NC(=O)OCC2c3ccccc3-c3ccccc32)C(=O)O[C@@H](c2ccccc2)CNC1=O)N[C@H](CO)Cc1ccccc1`, the inhibition was -3.13%.

Consider `COc1cccc(CC2(CO)CCN(Cc3cnc(-c4cccc(C)c4)nc3)CC2)c1`, for which the inhibition is 0.77%.

`O=C(O)C1CCN1C1CCCCC1` (centres undefined): the inhibition was 2.3%.

For the compound `COc1cc(CN2CCCC(C(=O)c3ccc(SC)cc3)C2)cc(Cl)c1O` (centres undefined), the inhibition was -23.2%.

For the compound `Cc1cc2c(cc1C)N(Cc1ccccc1)C1=NCCCN12`, the inhibition is 10.6%.

As to `Cc1ccc(C(=O)N(CN2CCCC2=O)c2ccc(F)cc2)cc1`, the inhibition is 6.56%.

Turning to `Cc1c(C(=O)Nc2ccccc2)sc2nc3n(c(=O)c12)CCCCC3`, the inhibition is -0.96%.

As for `Cc1ccc2cc(C#N)c(NCCNC(=S)NCCCN3CCOCC3)nc2c1`, the inhibition was -4.3%.

For the compound `Cc1ccc(S(=O)(=O)N2CCCCC2)cc1NC(=O)CCNC(=O)c1ccccc1Cl`, the inhibition was -5.04%.

Turning to `CCOc1ccc(NS(=O)(=O)c2ccc(C(=O)NCC(c3ccccc3OC)N3CCCC3)cc2)cc1` (centres undefined), the inhibition is 40.8% (active).

`CCN(CC)Cc1nc2sc(C)c(C)c2c(=O)[nH]1`: the inhibition was 34.7% (active).

Regarding `CC(C)N1CCC(N2CCN(Cc3cccnc3)CC2CCO)CC1` (centres undefined), the inhibition is -8.19%.

With `Cc1ccc(-c2ccc(=O)n(Cc3ccc(F)cc3Cl)n2)cc1`, the inhibition was 0.63%.

For `CN1CCN(C(=O)N2c3ccccc3CCc3ccccc32)CC1`, the inhibition is 51% (active).

As for `O=C(CC(NC(=O)c1ccccc1)c1ccccc1)Nc1ccc(F)c(F)c1` (centres undefined), the inhibition was -4.69%.

Regarding `CC(C)CCN1C(=O)c2ccc(C(=O)Nc3cccc(S(N)(=O)=O)c3)cc2C1=O`, the inhibition is 4.89%.

For `O=C(CSc1nc2ccccc2o1)N1c2ccccc2Sc2ccc(Cl)cc21`, the inhibition is -3.42%.

Turning to `COC(=O)[C@]12CCCCC=C1N(Cc1ccccc1)C(=O)[C@H](CC(=O)NCc1ccc(C)o1)C2`, the inhibition was -11.9%.

As to `Cc1cc2cc(CNC(=O)c3cccs3)ccc2[nH]1`, the inhibition was -4.44%.

In the case of `CCN1CCN(c2ccc(S(=O)(=O)N3CCCCC3)cc2NC(=O)c2cccc(NC(C)=O)c2)CC1`, the inhibition was -6.66%.

Turning to `Cc1onc(-c2ccccc2)c1-c1nnc(COC(=O)c2ccc(N(C)C)cc2)o1`, the inhibition was 62.4% (active).

Take `COc1cccc(CNC(=O)CCC2CCCN(C(=O)c3cc(C)[nH]n3)C2)c1` (centres undefined): the inhibition is -0.4%.

Turning to `COc1cc(C(=O)NCc2ccc(-n3cccc3)cc2)cc(OC)c1OC`, the inhibition was 9.05%.

Turning to `CN(C)Cc1ccc(F)cc1Sc1cc(Cl)ccc1Cl`, the inhibition was 43.8% (active).

Take `CCCCN(CC(=O)Nc1cccc(S(=O)(=O)N2CCCC2)c1)Cc1nc2ccccc2c(=O)[nH]1`: the inhibition was 15.9%.

Turning to `CCNS(=O)(=O)c1ccc(NC(=O)Nc2cccc(C(F)(F)F)c2)cc1`, the inhibition was 30.8% (active).

On to `CC(C)c1ccc(-c2noc(C3CCCN(S(C)(=O)=O)C3)n2)cc1` (centres undefined), for which the inhibition is -17.6%.

With `COc1cc(/C=C(\C#N)C(=O)Nc2ccc3ccccc3c2)c([N+](=O)[O-])cc1OC`, the inhibition is 28.5% (active).

For `CCCC(=O)N1CCC1(C)C(=O)Nc1ccc(-n2cncn2)cc1` (centres undefined), the inhibition was -7.42%.

Take `CN(C)CCCNC(=O)c1cc(C(=O)Cc2ccc(Cl)cc2)c[nH]1`: the inhibition is -5.01%.

In the case of `CCC(C(=O)OCCN(CC)CC)c1ccccc1` (centres undefined), the inhibition is 54.1% (active).

Turning to `CN(Cc1cccnc1)C(=O)c1cc(COc2ccc3ncccc3c2)on1`, the inhibition was 44.2% (active).

Take `Cc1cc(Cl)ccc1C(=O)C1CCCN(C(=O)CCN2CCCO2)C1` (centres undefined): the inhibition is 4.93%.

Take `CC1(c2cccc(Br)c2)NC(=O)N(CC(=O)NCCC2=CCCCC2)C1=O` (centres undefined): the inhibition is -1.54%.

For `COc1ccc(OC)c(/C=N/NC(=O)c2ccc[n+](CC(=O)c3ccccc3)c2)c1`, the inhibition was -5.54%.

On to `Cc1ccc(S(=O)(=O)N2CCC(C(=O)N[C@@H](C)C(=O)NCc3ccccc3)CC2)cc1`, for which the inhibition is -7.25%.

For `CCOc1ccccc1NC(=S)C(=C([O-])c1ccc2c(c1)OCCO2)[n+]1ccc(CC)cc1`, the inhibition was -1.01%.

With `O=C1c2ccccc2C(=O)N1CCC(O)C[N+](=O)[O-]` (centres undefined), the inhibition is -2.27%.

Take `O=S1(=O)CCN(Cc2ccccc2)CC1`: the inhibition was -1.75%.

Regarding `O=[N+]([O-])c1cc(S(=O)(=O)CCCN2CCOCC2)ccc1F`, the inhibition was -17.3%.

In the case of `CC(C)(C)NC(=O)/C(=C/c1cccnc1)NC(=O)c1ccco1`, the inhibition is -1.31%.

In the case of `O=C(OC1CC2CC1[C@H]1CCCCN1C2=O)N1CCOCC1` (some centres undefined), the inhibition was -3.15%.

Take `CN(C(=O)CN1C(=O)/C(=C/c2ccc(Cl)cc2)SC1=S)C1CCS(=O)(=O)C1` (centres undefined): the inhibition was -3.95%.

For `CC(C)c1ccc(OCC(O)Cn2cnc3ccccc32)cc1` (centres undefined), the inhibition was 32% (active).

On to `OCCC1CN(Cc2cccc(OC3CCCC3)c2)CCN1Cc1ccsc1` (centres undefined), for which the inhibition was 2.69%.

As for `CN1C(=O)CC(N2CCN(c3ccccn3)CC2)C1=O` (centres undefined), the inhibition was 2.5%.

As to `COc1ccccc1C(=O)NC(=O)COC(=O)c1ccco1`, the inhibition is -3.72%.

In the case of `CCc1cc(C(=O)OC)c(NC(=O)CC2Sc3ccc(C(F)(F)F)cc3NC2=O)s1` (centres undefined), the inhibition is 0.19%.

As for `Cc1ccc(OCCNC(=O)CCNS(=O)(=O)c2ccc(Br)cc2)cc1`, the inhibition is -11.5%.

On to `O=C(/C=C/c1ccc(Cl)cc1)Nc1ccc(S(=O)(=O)Nc2ncccn2)cc1`, for which the inhibition was 0.88%.

Turning to `O=C(c1cc(COc2c(F)cccc2F)on1)N1CCSCC1`, the inhibition is 8.34%.

On to `O=C(OCc1nnc(-c2ccccc2)o1)c1ccc2c(c1)C(=O)N(CCc1ccccc1)C2=O`, for which the inhibition was -2.43%.

Turning to `COC(=O)c1cccc(-n2[nH]nnc2=S)c1`, the inhibition was 2.86%.

Take `C[C@H](NC(=O)c1nc[nH]c1C(=O)NCC(=O)OC(C)(C)C)C(=O)OCc1ccccc1`: the inhibition is 17.7%.

For the compound `O=C(NCC(c1cccs1)N1CCOCC1)c1cc(Cl)ccc1[N+](=O)[O-]` (centres undefined), the inhibition is -29.6%.
